# Results from PubChem BioAssay (NCATS).
# Inconclusive results are not listed. Entries that show only a call come without a potency. Calls of active or inactive are those of the source. Unless noted, calls follow the shape of the dose curve; as a rule, active = well fitted inhibition curve with a large enough effect; inconclusive = small, poorly fitted or top-dose-only effect; inactive = flat fitted curve, though single readings scatter.
# How the values were obtained:
# [1] = AP1 Signaling Pathway (AID 357; active = well fitted curve in either direction with a large enough effect, not every such curve was filed as active)
# Summary of the method: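 ME-180 cells with beta-lactamase reporter under AP-1 response element, stimulated with EC50 EGF; compounds tested in titration series, 5 h at 37 °C. CCF4 substrate added 2.5 h at room temperature; 460/530 nm emission ratio gave %activity and AC50.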
# [2] = biological target: Cytochrome P450 1A2 (Homo sapiens) (UniProt P05177); assay: p450-cyp1a2 (AID 410; calls by dose curve)
# Summary of the method: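 Inhibition was calculated relative to 57 uM furafylline (full inhibition). The reaction used human CYP1A2 at 20nM with Luciferin-ME at its Km, 100uM, driven by an NADPH-regenerating system for 60 min at room temperature.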
# [3] = NFAT Signaling Pathway (AID 444; active = well fitted curve in either direction with a large enough effect, not every such curve was filed as active;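 also: carbachol stimulus at about its EC50 of 1 µM final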); conditions: Jurkat NFAT-bla M1, carbachol, beta-lactamase ratio, 5 h; at 17.2 µM (top of the series) unless noted
# Summary of the method: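 Read-out: CCF4 FRET ratio (460 nm/530 nm) after 1 h RT dye loading, used for %activity and AC50 from titration series. Cells: Jurkat NFAT-β-lactamase/M1 line, treated with compound plus 1 uM carbachol for 5 h, 37 °C.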
# [4] = Stat Signaling Pathway (AID 446; active = well fitted curve in either direction with a large enough effect, not every such curve was filed as active;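 also: ME-180 cervical cancer cells given 40 pM IL-6 alongside compound; SIE-controlled beta-lactamase reporter measured as 460/530 nm FRET emission ratio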)
# Summary of the method: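 ME-180 cells carrying a SIE-driven beta-lactamase reporter are stimulated with 40 pM IL-6 for 5 h at 37C in the presence of compound. The 460/530 nm FRET substrate ratio is read after 2.5 h at RT. Data are normalised to 300 pM IL-6 and to 125 nM JAK inhibitor controls.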
# [5] = biological target: Glucocorticoid receptor (Homo sapiens) (UniProt P04150); assay: GR-GFP Redistribution (AID 450;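 active = compounds whose dose series gives a full or clear partial fitted curve of increased nuclear translocation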; also: potency is read from the fitted curve at half-maximal effect); conditions: U2OS GR-GFP nuclear translocation, laser cytometry, 2 h
# [6] = biological target: Glucocorticoid receptor (Homo sapiens) (UniProt P04150); assay: GR-EFC Redistribution (AID 451; calls by dose curve; also: potency is read from the fitted curve at half-maximal effect); conditions: CHO-K1 GR-EFC translocation, beta-gal luminescence, 2 h
# Summary of the method: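 Translocation of GR-ED fusion to nuclear EA restores b-gal, read by luminescence after 1 h room-temperature detection. Engineered CHO-K1 biosensor cells, 1,000/well, exposed 2 h at 37 C to titrations up to 46 uM final.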
# [7] = biological target: Mitogen-activated protein kinase 10 (Mus musculus) (UniProt Q61831); assay: JNK3 AlphaScreen Assay (AID 530; active = well fitted curve in either direction with a large enough effect, not every such curve was filed as active;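 also: kinase came from lysate of stimulated human HepG2 cells; signal reports phosphorylation of biotinylated GST-cJun 1-79 at Ser73 with 10 µM ATP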)
# Summary of the method: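 Room-temperature AlphaScreen kinase assay; pre-activated HepG2 lysate as JNK3 source, biotin-GST-cJun(1-79) substrate, 10 uM ATP, compound 15 min preincubation.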
# [8] = biological target: 3',5'-cyclic-AMP phosphodiesterase 4B (Homo sapiens) (UniProt Q07343); assay: qHTS Assay for Inhibitors of PDE-IV (AID 607; active = well fitted activation curve with a large enough effect in the main read-out, with a control signal flat, not every such curve was filed as active)
# Summary of the method: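 HEK293 ACTOne cells with CNG channel (1000/well), endogenous PDE4; membrane potential dye, compounds up to 22.9 uM final. Fluorescence Ex 535/Em 590; RO 20-1724 (100 uM final) as reference.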
# [9] = qHTS Assay for Lipid Storage Modulators (AID 1519; calls by dose curve); conditions: Drosophila S3 cells, BODIPY lipid droplet/cell ratio, laser cytometry, cells loaded with oleic acid; for activity change, negative = inhibition: at 25.7 µM (top of the series)
# Summary of the method: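 Cells seeded at 5,000 per well were treated with compounds over a concentration series and loaded with oleic acid (400 uM, as added). Lipid droplet fluorescence (488 nm excitation, 500-530 nm channel) was read by laser-scanning cytometry and normalized to 20 uM Triacsin C.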
# [10] = biological target: Luciferin 4-monooxygenase (Photinus pyralis) (UniProt P08659); assay: Biochemical firefly luciferase enzyme assay for NPC (AID 624030);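 also: purified P. pyralis luciferase at 10 nM with luciferin and ATP substrate; nearly all actives have a fitted effect of over 70% in size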
# Summary of the method: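 Direct inhibition of firefly luciferase enzyme (10 nM final, 50 mM Tris Acetate) assessed by luminescence within 5 minutes. Percent activity scaled between DMSO and PTC124 positive control, with concentration-effect curves classified by fit quality and response.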
# [11] = qHTS profiling for inhibitors of Plasmodium falciparum proliferation (AID 504749); also: nearly all actives have a fitted effect of over 60% in size; conditions: P. falciparum in erythrocytes, SYBR Green DNA, 72 h
# Summary of the method: (§1)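 Three-day growth assay of blood-stage parasites in erythrocytes (0.3% parasitemia, 2.5% hematocrit) at 37 C, 5% CO2, quantified by SYBR Green DNA staining after overnight detergent lysis.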
# C2A = assay: as above; conditions: P. falciparum in erythrocytes, SYBR Green DNA, 72 h; series mostly up to 12.8 µM
# Summary of the method: as §1
# CP217 = assay: as above; conditions: P. falciparum in erythrocytes, SYBR Green DNA, 72 h; series mostly up to 12.8 µM
# Summary of the method: as §1
# CP238 = assay: as above; conditions: P. falciparum in erythrocytes, SYBR Green DNA, 72 h; series mostly up to 12.8 µM
# Summary of the method: as §1
# CP250 = assay: as above; conditions: P. falciparum in erythrocytes, SYBR Green DNA, 72 h; series mostly up to 12.8 µM
# Summary of the method: as §1
# FAB9 = assay: as above; conditions: P. falciparum in erythrocytes, SYBR Green DNA, 72 h; series mostly up to 12.8 µM
# Summary of the method: as §1
# JCK = assay: as above; conditions: P. falciparum in erythrocytes, SYBR Green DNA, 72 h; series mostly up to 12.8 µM
# Summary of the method: as §1
# PC49 = assay: as above; conditions: P. falciparum in erythrocytes, SYBR Green DNA, 72 h; series mostly up to 12.8 µM
# Summary of the method: as §1
# SC27B = assay: as above; conditions: P. falciparum in erythrocytes, SYBR Green DNA, 72 h; series mostly up to 12.8 µM
# Summary of the method: as §1
# [12] = biological target: Ubiquitin carboxyl-terminal hydrolase 1 (Homo sapiens) (UniProt O94782); assay: Inhibitors of USP1/UAF1: Pilot qHTS (AID 504865);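 also: rhodamine fluorescence freed from ubiquitin-rhodamine substrate followed over time; top concentration of the series differs between compounds; nearly all actives have a fitted effect of over 35% in size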
# Summary of the method: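 USP1/UAF1 complex (1nM) preincubated with compound 15 min at room temperature, then Ub-Rho substrate (150nM final) added. Fluorescence read kinetically at 480/540 nm, 6 reads every 60 seconds. Buffer: 50mM HEPES pH 7.8, 0.5mM EDTA, 0.1 mg/ml BSA, 1mM TCEP, 0.01% Tween-20.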
# [13] = measured here: cell count channel max response
# [14] = measured here: lipid channel max response
# [15] = at 12.8 µM (top of the series), parasite line A
# Chain of 3',5'-cyclic-AMP phosphodiesterase 4B (Homo sapiens) (Q07343 whole entry, looked up): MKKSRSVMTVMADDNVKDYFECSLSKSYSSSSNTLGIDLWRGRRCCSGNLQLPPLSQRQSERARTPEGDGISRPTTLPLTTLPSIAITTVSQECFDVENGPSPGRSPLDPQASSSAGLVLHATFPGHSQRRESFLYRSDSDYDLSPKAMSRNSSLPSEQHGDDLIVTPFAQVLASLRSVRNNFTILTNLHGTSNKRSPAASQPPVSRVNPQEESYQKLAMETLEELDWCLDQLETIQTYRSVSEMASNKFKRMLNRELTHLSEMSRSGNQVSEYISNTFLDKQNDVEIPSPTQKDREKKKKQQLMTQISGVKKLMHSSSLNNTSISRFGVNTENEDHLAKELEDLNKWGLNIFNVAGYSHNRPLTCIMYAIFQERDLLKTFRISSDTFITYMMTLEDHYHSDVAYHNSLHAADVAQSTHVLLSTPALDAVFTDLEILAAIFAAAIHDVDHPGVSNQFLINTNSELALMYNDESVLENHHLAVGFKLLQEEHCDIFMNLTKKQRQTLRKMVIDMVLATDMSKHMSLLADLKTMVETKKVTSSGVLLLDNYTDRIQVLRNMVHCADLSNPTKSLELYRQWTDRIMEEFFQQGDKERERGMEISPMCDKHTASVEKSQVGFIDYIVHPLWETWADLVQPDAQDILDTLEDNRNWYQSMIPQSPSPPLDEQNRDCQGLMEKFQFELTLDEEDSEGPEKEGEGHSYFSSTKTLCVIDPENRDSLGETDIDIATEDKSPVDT
# Chain of Luciferin 4-monooxygenase (Photinus pyralis) (P08659 whole entry, looked up): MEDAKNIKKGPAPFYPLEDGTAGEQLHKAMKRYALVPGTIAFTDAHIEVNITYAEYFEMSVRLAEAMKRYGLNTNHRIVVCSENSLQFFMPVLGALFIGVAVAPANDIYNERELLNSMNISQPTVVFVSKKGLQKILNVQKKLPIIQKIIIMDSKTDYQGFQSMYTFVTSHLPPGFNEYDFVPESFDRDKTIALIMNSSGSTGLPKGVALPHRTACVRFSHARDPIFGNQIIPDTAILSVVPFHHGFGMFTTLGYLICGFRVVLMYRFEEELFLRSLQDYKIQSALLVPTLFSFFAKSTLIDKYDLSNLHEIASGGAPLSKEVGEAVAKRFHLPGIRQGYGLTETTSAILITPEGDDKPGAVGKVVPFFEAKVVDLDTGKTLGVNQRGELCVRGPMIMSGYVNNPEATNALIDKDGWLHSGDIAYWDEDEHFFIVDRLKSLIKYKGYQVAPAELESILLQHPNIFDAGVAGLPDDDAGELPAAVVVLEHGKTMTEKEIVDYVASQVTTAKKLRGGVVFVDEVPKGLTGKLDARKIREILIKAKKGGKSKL
# Chain of Cytochrome P450 1A2 (Homo sapiens) (P05177 whole entry, looked up): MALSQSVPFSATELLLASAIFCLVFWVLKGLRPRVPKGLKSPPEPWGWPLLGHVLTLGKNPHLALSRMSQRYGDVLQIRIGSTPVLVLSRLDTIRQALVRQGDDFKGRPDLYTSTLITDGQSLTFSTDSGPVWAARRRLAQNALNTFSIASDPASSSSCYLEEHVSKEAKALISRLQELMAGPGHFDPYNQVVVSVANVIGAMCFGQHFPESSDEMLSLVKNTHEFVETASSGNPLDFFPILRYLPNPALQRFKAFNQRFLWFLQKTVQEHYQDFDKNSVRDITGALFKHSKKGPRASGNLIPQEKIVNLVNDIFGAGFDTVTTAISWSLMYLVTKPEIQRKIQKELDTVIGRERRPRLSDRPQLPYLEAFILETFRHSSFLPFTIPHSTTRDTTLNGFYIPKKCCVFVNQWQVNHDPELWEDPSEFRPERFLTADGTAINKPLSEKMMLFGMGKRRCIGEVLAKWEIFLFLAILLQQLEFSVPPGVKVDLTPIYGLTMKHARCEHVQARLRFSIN
# Chain of Ubiquitin carboxyl-terminal hydrolase 1 (Homo sapiens) (O94782 whole entry, looked up): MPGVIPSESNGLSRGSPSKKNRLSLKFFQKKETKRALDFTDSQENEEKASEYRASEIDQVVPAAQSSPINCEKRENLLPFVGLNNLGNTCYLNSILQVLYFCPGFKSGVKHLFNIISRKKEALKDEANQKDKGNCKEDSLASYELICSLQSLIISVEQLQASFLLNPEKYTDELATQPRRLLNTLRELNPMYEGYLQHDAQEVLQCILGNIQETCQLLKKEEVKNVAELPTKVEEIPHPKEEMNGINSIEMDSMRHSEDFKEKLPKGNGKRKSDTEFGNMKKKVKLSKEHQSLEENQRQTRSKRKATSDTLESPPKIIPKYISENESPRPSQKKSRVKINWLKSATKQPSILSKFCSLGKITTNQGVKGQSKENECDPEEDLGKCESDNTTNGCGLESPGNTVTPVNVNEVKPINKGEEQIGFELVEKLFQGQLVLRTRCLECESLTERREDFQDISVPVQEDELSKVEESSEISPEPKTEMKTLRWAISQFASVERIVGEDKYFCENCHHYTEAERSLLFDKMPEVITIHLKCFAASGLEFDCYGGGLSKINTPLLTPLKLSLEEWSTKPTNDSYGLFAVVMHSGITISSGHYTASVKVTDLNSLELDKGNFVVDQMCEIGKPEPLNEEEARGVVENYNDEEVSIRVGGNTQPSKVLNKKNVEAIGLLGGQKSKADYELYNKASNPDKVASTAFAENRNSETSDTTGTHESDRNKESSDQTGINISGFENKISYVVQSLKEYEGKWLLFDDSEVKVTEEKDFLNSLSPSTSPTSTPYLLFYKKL
# Chain of Glucocorticoid receptor (Homo sapiens) (P04150 whole entry, looked up, the tested form may be a part): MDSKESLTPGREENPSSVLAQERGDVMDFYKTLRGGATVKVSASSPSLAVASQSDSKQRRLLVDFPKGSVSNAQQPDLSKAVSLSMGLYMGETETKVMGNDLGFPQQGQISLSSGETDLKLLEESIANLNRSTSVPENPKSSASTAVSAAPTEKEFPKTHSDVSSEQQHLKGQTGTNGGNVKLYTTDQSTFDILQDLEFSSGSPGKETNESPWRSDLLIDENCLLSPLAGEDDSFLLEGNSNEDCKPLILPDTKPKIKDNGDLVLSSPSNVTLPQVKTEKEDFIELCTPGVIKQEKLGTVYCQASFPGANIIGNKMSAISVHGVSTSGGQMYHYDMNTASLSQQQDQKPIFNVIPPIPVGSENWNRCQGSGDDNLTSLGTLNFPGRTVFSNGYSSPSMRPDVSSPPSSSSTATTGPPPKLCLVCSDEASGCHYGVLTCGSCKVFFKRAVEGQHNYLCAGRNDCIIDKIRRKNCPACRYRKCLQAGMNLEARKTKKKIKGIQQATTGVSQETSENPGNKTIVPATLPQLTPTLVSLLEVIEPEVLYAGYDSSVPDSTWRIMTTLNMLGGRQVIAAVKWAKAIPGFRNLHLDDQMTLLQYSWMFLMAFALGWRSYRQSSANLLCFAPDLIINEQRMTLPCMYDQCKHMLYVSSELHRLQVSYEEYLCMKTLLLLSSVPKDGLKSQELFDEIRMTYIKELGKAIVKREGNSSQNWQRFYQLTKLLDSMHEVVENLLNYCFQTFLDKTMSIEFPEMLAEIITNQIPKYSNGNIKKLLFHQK
compound,measurement,setting,value
CNC[C@H](O)c1ccc(OC(=O)C(C)(C)C)c(OC(=O)C(C)(C)C)c1,outcome,[1],inactive
same,Potency,[2],inactive
same,"activity change, negative = inhibition",[3],1.95% (inactive)
same,outcome,[4],inactive
same,Potency,[5],> 20.6 µM (inactive)
same,Potency,[6],> 20.6 µM (inactive)
same,Potency,[7],inactive
same,outcome,[8],inactive
same,"activity change, negative = inhibition",[9],0.431% (inactive)
same,max response,[9]; [13],14.1%
same,max response,[9]; [14],16.1%
same,Potency,[10],inactive
same,"activity, negative = inhibition",[11]; [15],-7.03% (inactive)
same,Potency,C2A,inactive
same,Potency,CP217,inactive
same,Potency,CP238,inactive
same,Potency,CP250,inactive
same,Potency,FAB9,inactive
same,Potency,JCK,inactive
same,Potency,PC49,inactive
same,Potency,SC27B,inactive
CN1CC[C@@]23c4ccccc4N[C@H]1[C@]21CCN(C)[C@@H]3Nc2ccccc21,outcome,[1],inactive
same,Potency,[2],inactive
same,"activity change, negative = inhibition",[3],-9.09% (inactive)
same,outcome,[4],inactive
same,Potency,[5],> 20.6 µM (inactive)
same,Potency,[6],> 20.6 µM (inactive)
same,Potency,[7],inactive
same,outcome,[8],inactive
same,"activity change, negative = inhibition",[9],-2.36% (inactive)
same,max response,[9]; [13],-9.01%
same,max response,[9]; [14],-11.8%
same,Potency,[12],inactive
O=c1[nH]c(=O)n([C@@H]2C[C@H](O)[C@H](CO)O2)cc1C(F)(F)F,outcome,[1],inactive
same,Potency,[2],inactive
same,"activity change, negative = inhibition",[3],1.4% (inactive)
same,outcome,[4],inactive
same,Potency,[5],> 20.6 µM (inactive)
same,Potency,[6],> 20.6 µM (inactive)
same,Potency,[7],inactive
same,"activity change, negative = inhibition",[9],-0.507% (inactive)
same,max response,[9]; [13],-7.04%
same,max response,[9]; [14],-7.97%
same,Potency,[12],inactive
CC(=O)N(C[C@@H](C)C(=O)O)c1c(I)cc(I)c(N)c1I,outcome,[1],inactive
same,Potency,[2],inactive
same,"activity change, negative = inhibition",[3],-3.37% (inactive)
same,outcome,[4],inactive
same,Potency,[5],> 20.6 µM (inactive)
same,Potency,[6],> 20.6 µM (inactive)
same,Potency,[7],inactive
same,outcome,[8],inactive
same,"activity change, negative = inhibition",[9],0.163% (inactive)
same,max response,[9]; [13],2.03%
same,max response,[9]; [14],3.33%
same,Potency,[10],inactive
same,"activity, negative = inhibition",[11]; [15],4.38% (inactive)
same,"activity, negative = inhibition","[11]; at 12.8 µM (top of the series), parasite line B",4.5% (inactive)
same,Potency,C2A,inactive
same,Potency,CP217,inactive
same,Potency,CP238,inactive
same,Potency,CP250,inactive
same,Potency,FAB9,inactive
same,Potency,JCK,inactive
same,Potency,PC49,inactive
same,Potency,SC27B,inactive
Clc1cnccn1,outcome,[1],inactive
same,Potency,[2],inactive
same,"activity change, negative = inhibition",[3],-22.8% (inactive)
same,outcome,[4],inactive
same,Potency,[5],> 20.6 µM (inactive)
same,Potency,[6],> 20.6 µM (inactive)
same,Potency,[7],inactive
same,outcome,[8],inactive
same,"activity change, negative = inhibition",[9],2.5% (inactive)
same,max response,[9]; [13],8.49%
same,max response,[9]; [14],10.5%
same,Potency,[12],inactive
CCOC(=O)[C@H](CCc1ccccc1)N[C@@H](C)C(=O)N1[C@H](C(=O)O)C[C@H]2CCC[C@@H]21,outcome,[1],inactive
same,Potency,[2],inactive
same,"activity change, negative = inhibition",[3],-18.7% (inactive)
same,outcome,[4],inactive
same,Potency,[5],> 20.6 µM (inactive)
same,Potency,[6],> 20.6 µM (inactive)
same,Potency,[7],inactive
same,outcome,[8],inactive
same,"activity change, negative = inhibition",[9],-3.49% (inactive)
same,max response,[9]; [13],-8.48%
same,max response,[9]; [14],-7.94%
same,Potency,[10],inactive
same,"activity, negative = inhibition","[11]; at 28.7 µM (top of the series), parasite line A",14.3% (inactive)
same,"activity, negative = inhibition","[11]; at 28.7 µM (top of the series), parasite line B",4.68% (inactive)
same,Potency,C2A,inactive
same,Potency,CP217,inactive
same,Potency,CP238,inactive
same,Potency,CP250,inactive
same,Potency,FAB9,inactive
same,Potency,JCK,inactive
same,Potency,PC49,inactive
same,Potency,SC27B,inactive
